Compounds with a hit are over-represented: about 2.8% of the library has one in this group of screens.
Peg3 prom inh-1: reduces Peg3 promoter-driven luciferase expression in HeLa | inhibition, % at 20 µM | 360,000 tested, 1.7% active | AID 588405 | HeLa PEG-Prom luciferase reporter, luminescence, overnight;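 active = inhibition of at least 50% at 20 µM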
KKLEB tox: counter-screen for CF NF-kB inhibitors: cytotoxicity | KKLEB CF airway cells viability, ATPlite luminescence, overnight; stronger effect = lower value; cells stimulated with P. aeruginosa culture filtrate | activity change (cytotoxicity), % at 5 µM | 360,000 tested, 0.36% active;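 active = corrected activity change at or below -50% at 5 µM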
CF NFkB block: blocks PAF-induced NF-kB reporter in cystic fibrosis cells; KKLEB NF-kB-GFP reporter, GFP fluorescence overnight; inhibition, % at 5 µM; 360,000 tested, 0.86% active; AID 588850;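 active = at least 50% inhibition at 5 µM, scaled per plate between neutral and stimulator controls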;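 note: PAF is a Pseudomonas aeruginosa culture filtrate used as stimulus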
HIF-2a block: inhibitors of HIF-2a | 360,000 tested, 0.72% active | 786-0 RCC cells HIF-2a reporter, luciferase luminescence, overnight | inhibition, % at 18.8 µM;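 active = inhibition of the luminescence signal of 40% or more relative to plate controls, in a single-dose primary screen at 18.75 µM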
MITF TRPM1 inh: inhibitors of MITF-driven TRPM1 promoter in melanoma cells; SK-MEL-5 TRPM1 promoter luciferase, 24 h; 330,000 tested, 0.83% active; inhibition, % at 12.5 µM;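 active = mean inhibition across replicates of 60% or more, whatever share of single replicates reaches that level; inconclusive = some that reach 60%, reason not given; inactive = mean inhibition across replicates below 60%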
Shn3 inh set2: Schnurri-3 reporter inhibition in Clone20 osteoblasts; Clone20 osteoblast Shn3 3'UTR firefly luciferase, 24 h; inhibition, % at 12.5 µM; 360,000 tested, 0.52% active; AID 588674;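 active = mean inhibition of at least 75% with every replicate also reaching 75%; inconclusive = mean inhibition at least 75% but some replicate below; inactive = mean inhibition below 75%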
Peg3 prom inh-2: Peg3 promoter inhibition confirmation | shares compounds with Peg3 prom inh-1 | HeLa PEG-Prom luciferase reporter, luminescence, overnight | 1,300 tested, 84% active | inhibition, % at 20 µM;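 active = at 20 µM dose, 40% or more inhibition averaged across four replicates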
A number is an active result; n = inactive; u = inconclusive; x = no result shown.

SMILES | Peg3 prom inh-1 | KKLEB tox | CF NFkB block | HIF-2a block | MITF TRPM1 inh | Shn3 inh set2 | Peg3 prom inh-2
Cc1nc2c(OCc3ccc(OC(F)F)cc3)cccn2c1N(C)C(=O)CCC1CCCC1 | 65 | n | n | n | x | n | 54
Cc1cccnc1NC(=O)CCNC(=O)c1ccc(Br)cc1 | n | n | n | n | n | n | x
COc1ccccc1NS(=O)(=O)c1cccc(C(=O)NCC2(N3CCCCC3)CCCCC2)c1 | n | n | n | n | n | n | x
Cc1ccccc1S(=O)(=O)NC(=O)C1(C)CCN1C(=O)C1(c2ccccc2)CC1 (stereo not drawn) | n | n | n | n | x | n | x
COc1cccc(S(=O)(=O)Nc2ccc3c(c2)C(=O)N(C)C[C@H](OC)[C@H](C)CN[C@@H](C)CO3)c1 | x | x | x | n | x | x | x
Cc1c(OCC(=O)NC2CC(C)(C)NC(C)(C)C2)ccc2c1oc(=O)c1ccccc12 | 100 | n | n | n | 76 | n | 85
CCCN(CCC)CCCNC(=S)Nc1ccc2nc(N3CCCC3)cc(C)c2c1 | 51 | n | n | n | n | n | 71
CCCCC(=O)NC(c1ccc(N(CC)CC)cc1)c1ccc2cccnc2c1O (stereo not drawn) | 59.2 | n | n | n | n | 93.9 | 69.8
COC(=O)C1=C2SCC(=O)N2C(N)=C(C#N)C1 | n | n | n | n | n | n | x
Cc1nc2c(-c3ccc(Cl)cc3)c(C)[nH]n2c(=O)c1Cc1ccccc1 | 59 | n | n | n | n | n | 67
O=C(COC(=O)c1ccc2c(c1)C(=O)N(c1cccc3ncccc13)C2=O)c1ccc(Cl)cc1 | n | n | n | n | n | n | x
CCOC(=O)CCCC(=O)Nc1ncnc2c1C(c1ccccc1)c1c(ccc3ccccc13)O2 (stereo not drawn) | n | n | n | n | n | n | x
O=C(Nc1cccc(NC(=O)c2cccnc2)c1)c1ccccc1 | n | n | n | n | n | n | x
COc1ccc(C(NC(C)=O)c2ccc3cccnc3c2O)c(OC)c1 (stereo not drawn) | 61.1 | n | n | n | 62.7 | 89.7 | 65.1
c1ccc(CCCNCCCn2cnc3c(OCc4ccccc4)ncnc32)cc1 | 56 | n | n | n | 78 | n | 83
Cc1ccc(S(=O)(=O)N2CCOCC2)cc1NC(=O)COC(=O)CNC(=O)c1ccccc1 | n | n | n | n | n | n | x
COc1cc(F)cc(-c2ccc3c(c2)c(-c2cccs2)c(-c2cc(OC)cc(OC)c2)n3C)c1 | n | n | n | n | n | n | x
CCC(=O)Nc1cc2nn(-c3ccc(OC)cc3)nc2cc1C | n | n | n | n | n | n | x
COC(=O)C1=C(C(=O)OC)C(C(=O)OC)C(C(=O)OC)C(C(=O)OC)(C(=O)OC)C(C(=O)OC)=C1C(=O)OC (stereo not drawn) | 107 | n | n | n | n | n | 99
CCNc1nc(N)nc(-c2cc(Cl)ccc2O)n1 | 101 | n | 88 | n | n | n | n
Nc1ccc(C(=O)N/N=C/c2sc(N3CCOCC3)nc2-c2ccccc2)cc1 | n | n | n | n | n | n | x
CS(=O)(=O)c1sc(C#N)c2c1C(=O)CC(c1ccccc1)C2 (stereo not drawn) | 98 | n | 81 | 95 | 87 | n | 97
CCCc1cc(=O)[nH]c(SCC(=O)Nc2cc(S(=O)(=O)N3CCCCC3)ccc2C)n1 | n | n | n | n | n | n | x
COc1cccc(N2CCN(CC(=O)Nc3ccccc3C(=O)NCc3ccccc3)CC2)c1 | 57 | n | n | n | n | n | 51
Cc1cc(C)c(S(=O)(=O)Nc2ccc3c(c2)CCC3)c(C)c1 | 51 | n | n | n | n | n | 41
OCC1OC(n2ccc3c(NO)ncnc32)C(O)C1O (stereo not drawn) | 100 | -92 | 86 | n | 95 | 99 | 98
COc1cccc(N(C(=O)CS(=O)CC(=O)Nc2ccc(F)cc2)C(C(=O)NC2CCCCC2)c2cccs2)c1 (stereo not drawn) | 60 | n | n | n | n | n | n
Brc1ccc(N/N=C(/N=Nc2nn[nH]n2)c2ccccc2)cc1 | 70 | n | n | n | 67 | n | 64
CCOC(=O)c1c(NC(=O)COC(=O)C2CC2C)sc(C)c1C (stereo not drawn) | n | n | n | n | n | n | x
